Results reported in PubChem BioAssay (NCI).
Compounds without any hit were thinned out: in the full panel of roughly 79,000, 15% have a hit. Activity calls are given as the source filed them. Rule as the data show it: active = growth inhibition above about 70%; inactive = the rest.

Test: NCI Yeast Anticancer Drug Screen. Data for the mec2-1 strain (AID 157)
Conditions: S. cerevisiae mec2-1 strain, at 5.0 µM (retest, dose inferred, filed as 0.5), stronger effect = higher value
Summary of the method: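 Using mec2-1 yeast: add compound, measure growth, express inhibition versus vehicle-treated cultures.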

Question: Which growth inhibition does the source give for `Cc1ccc(O)c(C(c2cc(C)ccc2O)c2ccccc2Cl)c1` here?
Answer: 95% (active)

Question: Which growth inhibition does the source give for `O=c1ssc(=Nc2ccc(Cl)cc2)n1-c1ccc(Cl)cc1` here?
Answer: 57% (inactive)

Question: For `CC(=O)OC1CCC2(C)C(CCC3C4=CCC(C5COC(=O)C5)C4(C)CCC32)C1` (stereo unspecified), which growth inhibition is on record?
Answer: 17% (inactive)

Question: Which growth inhibition does the source give for `CCN(CC)CCCC(C)Nc1cc(F)cc2cccnc12` (stereo unspecified) here?
Answer: 4% (inactive)

Question: Which growth inhibition does the source give for `CC1CN(CCCN2c3ccccc3Sc3ccc(Cl)cc32)C(C)(C)C1` (stereo unspecified) here?
Answer: 5% (inactive)

Question: For `O=S(=O)(O)c1ccc2c(c1)C1C(C3C2C2(Cl)C(Cl)=C(Cl)C3(Cl)C2(Cl)Cl)C2(Cl)C(Cl)=C(Cl)C1(Cl)C2(Cl)Cl` (stereo unspecified), which growth inhibition is on record?
Answer: -8% (inactive)

Question: Which growth inhibition does the source give for `OC(CN1CCC(c2ccccc2)CC1)c1ccc(Br)cc1` (stereo unspecified) here?
Answer: 32% (inactive)

Question: With `CCOC(=O)/C(C#N)=C\c1cccc2ccccc12` as the molecule, how does the growth inhibition read?
Answer: 1% (inactive)

Question: Which growth inhibition does the source give for `COc1ccc2c(c1)CCC(N1CCCC(O)C1)C2` (stereo unspecified) here?
Answer: 12% (inactive)

Question: For `COc1cccc(N2CCN(CC(O)COc3cc4c(c5c3CCCC5)CCCC4)CC2)c1` (stereo unspecified), which growth inhibition is on record?
Answer: 20% (inactive)

Question: For `CC(=O)Oc1ccc(Cl)cc1Cc1cc(Cl)ccc1OC(C)=O`, which growth inhibition is on record?
Answer: -1% (inactive)

Question: For `CC(O)c1c2c(cc3c1CC1(C3)Cc3cc4c(c(C(C)O)c3C1)CCC4)CCC2` (stereo unspecified), which growth inhibition is on record?
Answer: -6% (inactive)

Question: With `O=c1c2ccccc2nc(-c2ccccc2)n1NC(=S)Nc1ccc(Cl)cc1[N+](=O)[O-]` as the molecule, how does the growth inhibition read?
Answer: -7% (inactive)

Question: Which growth inhibition does the source give for `O=C(CCCN1CCc2[nH]c3cc(F)ccc3c2C1)c1ccc(F)cc1` here?
Answer: -12% (inactive)

Question: For `OC(C(=Nc1ccccc1)c1ccccc1)c1ccccc1` (stereo unspecified), which growth inhibition is on record?
Answer: 11% (inactive)

Question: Which growth inhibition does the source give for `N#CC1CCCC(Cc2ccccc2)(c2ccccc2)C1=O` (stereo unspecified) here?
Answer: -3% (inactive)
